PubChem BioAssay AID1159580 (chemical genetic matrix, 2015)
Among all 5,500 compounds or so, about 2,000 (36%) were called active. Inconclusive results (about 18%) are left out. No stated cut-off is given here; in the data, active means normalized growth mostly below about 0.91 (no sharp cut-off); inconclusive means no clear call, values can overlap the other calls; inactive means mostly above about 0.92. This is one part of the list.

Experiment: chemical genetic growth profiling, strain panel (AID 1159580);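 further: tested at 20 µM; growth read once vehicle control cultures reached saturation at 30 °C; 1 = growth at the plate median or of vehicle wells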
Conditions: S. cerevisiae deletion strains, growth OD

Measured: normalized growth

O=C(Nc1ccc(Cl)cc1Cl)c1cnccc1C(F)(F)F
inactive: locus YAR019C, strain CDC15, stronger effect = lower value 0.978 | locus YBL105C, strain PKC1, stronger effect = lower value 0.976 | locus YBR135W, strain CKS1, stronger effect = lower value 0.981 | locus YBR136W, strain MEC1, stronger effect = lower value 0.971 | locus YBR160W, strain CDC28, stronger effect = lower value 0.974 | locus YDL017W, strain CDC7, stronger effect = lower value 0.984 | locus YDL028C, strain MPS1, stronger effect = lower value 0.976 | locus YDL101C, strain DUN1, stronger effect = lower value 0.964 | locus YDL108W, strain KIN28, stronger effect = lower value 0.97 | locus YDL132W, strain cdc53, stronger effect = lower value 0.972 | locus YDL214C, strain PRR2, stronger effect = lower value 0.987 | locus YDR052C, strain DBF4, stronger effect = lower value 0.977 | locus YDR054C, strain cdc34, stronger effect = lower value 0.977 | locus YDR226W, strain ADK1, stronger effect = lower value 0.976 | locus YDR477W, strain SNF1, stronger effect = lower value 0.981 | locus YER123W, strain YCK3, stronger effect = lower value 0.958 | locus YER133W, strain GLC7, stronger effect = lower value 0.976 | locus YFL009W, strain cdc4, stronger effect = lower value 0.971 | locus YFL029C, strain CAK1, stronger effect = lower value 0.975 | locus YFR003C, strain YPI1, stronger effect = lower value 0.977 | locus YFR019W, strain FAB1, stronger effect = lower value 0.98 | locus YFR028C, strain CDC14, stronger effect = lower value 0.97 | locus YGR040W, strain KSS1, stronger effect = lower value 0.977 | locus YGR052W, strain FMP48, stronger effect = lower value 1.13 | locus YGR092W, strain DBF2, stronger effect = lower value 0.998 | locus YHR030C, strain SLT2, stronger effect = lower value 1.15 | locus YHR079C, strain IRE1, stronger effect = lower value 1.09 | locus YHR082C, strain KSP1, stronger effect = lower value 1.11 | locus YHR205W, strain SCH9, stronger effect = lower value 0.974 | locus YIL147C, strain SLN1, stronger effect = lower value 0.971 | locus YJL095W, strain BCK1, stronger effect = lower value 1.14 | locus YJL128C, strain PBS2, stronger effect = lower value 0.935 | locus YJL157C, strain FAR1, stronger effect = lower value 0.973 | locus YJR016C, strain ILV3, stronger effect = lower value 0.976 | locus YJR066W, strain TOR1 (second series), stronger effect = lower value 1 | locus YJR066W, strain TOR1, stronger effect = lower value 1.12 | locus YKL048C, strain ELM1, stronger effect = lower value 0.974 | locus YKL067W, strain YNK1, stronger effect = lower value 0.981 | locus YKL101W, strain HSL1, stronger effect = lower value 0.986 | locus YKL193C, strain SDS22, stronger effect = lower value 0.967 | locus YKL203C, strain TOR2, stronger effect = lower value 1.05 | locus YLR113W, strain HOG1, stronger effect = lower value 1.05 | locus YLR133W, strain CKI1, stronger effect = lower value 0.988 | locus YLR403W, strain SFP1, stronger effect = lower value 0.967 | locus YML070W, strain DAK1, stronger effect = lower value 0.98 | locus YMR001C, strain CDC5, stronger effect = lower value 0.972 | locus YMR205C, strain PFK2 (second series), stronger effect = lower value 0.993 | locus YMR277W, strain FCP1, stronger effect = lower value 0.962 | locus YNL006W, strain LST8, stronger effect = lower value 0.973 | locus YNL020C, strain ARK1, stronger effect = lower value 0.989 | locus YNL161W, strain CBK1, stronger effect = lower value 0.974 | locus YNL183C, strain NPR1, stronger effect = lower value 1.1 | locus YNL207W, strain RIO2, stronger effect = lower value 0.976 | locus YNL222W, strain SSU72, stronger effect = lower value 0.976 | locus YNL307C, strain MCK1 (second series), stronger effect = lower value 0.988 | locus YOL078W, strain AVO1, stronger effect = lower value 0.975 | locus YOL136C, strain PFK27, stronger effect = lower value 0.982 | locus YOR061W, strain CKA2, stronger effect = lower value 0.99 | locus YOR119C, strain RIO1, stronger effect = lower value 1.01 | locus YOR231W, strain MKK1, stronger effect = lower value 1.1 | locus YOR329C, strain SCD5, stronger effect = lower value 0.975 | locus YPL031C, strain PHO85, stronger effect = lower value 0.977 | locus YPL153C, strain RAD53, stronger effect = lower value 0.99 | locus YPL204W, strain HRR25, stronger effect = lower value 0.976 | locus YPL209C, strain IPL1, stronger effect = lower value 0.967 | locus YPL256C, strain CLN2, stronger effect = lower value 1.07 | locus YPR025C, strain CCL1, stronger effect = lower value 0.976 | locus YPR106W, strain ISR1, stronger effect = lower value 0.972 | locus YPR111W, strain DBF20, stronger effect = lower value 0.974 | strain NNK1, stronger effect = lower value 0.971 | strain TSCII, stronger effect = lower value 0.972
